The record followed here is PubChem BioAssay (EPA / NIEHS).

Active and inactive are the calls of the source. The calls were made as follows: active = hit-call score of the fitted dose curve at least 0.9, where 1 is the maximum; inactive = score below 0.9.

Read-out in the first experiment: Interleukin-8 (IL8), CXCL8 (gene 3576)
In words: BSK_BE3C_IL8: BioMAP Diversity Plus: BE3C Assay for Interleukin-8 (IL8) Biomarker Activity (AID 2284280). Conditions: primary human bronchial epithelial cells. The procedure, abridged:
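Measured at 24 h after treatment, IL-8 from human primary bronchial epithelial cells is determined by ELISA, and the response is modelled as increasing relative to DMSO negative control.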
With `NC(=O)C(F)(F)C(F)(F)F`, the result was inactive.

For `OCC(F)(F)OC(F)(F)C(F)(F)OC(F)(F)CO`, the outcome was inactive.

Turning to `O=C(O)C(F)(F)OC(F)(F)C(F)(F)OC(F)(F)C(=O)O`, the outcome was inactive.

With `FC(F)(F)C(F)(C(F)(F)F)C(F)(F)C(F)(F)CC1CO1` (stereo not given), the result was inactive.

Take `O=C(O)C(F)(F)OC(F)(F)C(F)(F)OC(F)(F)F`: the result was inactive.

For the compound `C=CC(=O)OCC(F)(F)C(F)F`, the outcome was inactive.

`O=S(=O)(F)C(F)(F)C(F)(F)C(F)(F)C(F)(F)C(F)(F)C(F)(F)C(F)(F)C(F)(F)F`: the result was inactive.

`COP(=O)(CCC(=O)NCO)OC`: the outcome was inactive.

Consider `O=C(O)C(F)(OC(F)(F)C(F)(F)C(F)(F)F)C(F)(F)F` (stereo not given), for which the result was inactive.

In the case of `O=C(O)C(F)(F)C(F)(F)C(=O)O`, the result was inactive.

For the compound `O=C(O)C=CC(F)(C(F)(F)F)C(F)(F)F`, the result was inactive.

Regarding `COC(=O)C(F)(F)C(F)(F)OC(F)(C(F)(F)F)C(F)(F)OC(F)=C(F)F` (stereo not given), the outcome was inactive.

Turning to `OCC(F)(F)OC(F)(F)C(F)(F)OC(F)(F)C(F)(F)OC(F)(F)F`, the result was inactive.

`OCC(F)(F)OC(F)(F)C(F)(F)OC(F)(F)C(F)(F)OC(F)(F)CO`: the result was inactive.

Turning to `CC(O)C(F)(F)C(F)(F)F` (stereo not given), the result was inactive.

Read-out in another experiment: Epidermal growth factor receptor (EGFR), EGFR (gene 1956)
In words: BSK_BE3C_EGFR: BioMAP Diversity Plus: BE3C Assay for Epidermal growth factor receptor (EGFR) Biomarker Activity (AID 2284281). Conditions: primary human bronchial epithelial cells. The method, boiled down: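 Measured 24 h after dosing in primary human bronchial epithelial cultures, EGFR was read by ELISA; gain of signal over DMSO control defined activity.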
Turning to `NC(=O)C(F)(F)C(F)(F)F`, the outcome was inactive.

As to `OCC(F)(F)OC(F)(F)C(F)(F)OC(F)(F)CO`, the outcome was inactive.

As for `O=C(O)C(F)(F)OC(F)(F)C(F)(F)OC(F)(F)C(=O)O`, the outcome was inactive.

Consider `FC(F)(F)C(F)(C(F)(F)F)C(F)(F)C(F)(F)CC1CO1` (stereo not given), for which the outcome was inactive.

On to `O=C(O)C(F)(F)OC(F)(F)C(F)(F)OC(F)(F)F`, for which the result was inactive.

As for `C=CC(=O)OCC(F)(F)C(F)F`, the result was inactive.

With `O=S(=O)(F)C(F)(F)C(F)(F)C(F)(F)C(F)(F)C(F)(F)C(F)(F)C(F)(F)C(F)(F)F`, the result was inactive.

In the case of `COP(=O)(CCC(=O)NCO)OC`, the outcome was inactive.

Turning to `O=C(O)C(F)(OC(F)(F)C(F)(F)C(F)(F)F)C(F)(F)F` (stereo not given), the result was inactive.

For the compound `O=C(O)C(F)(F)C(F)(F)C(=O)O`, the outcome was inactive.

For the compound `O=C(O)C=CC(F)(C(F)(F)F)C(F)(F)F`, the result was inactive.

Take `COC(=O)C(F)(F)C(F)(F)OC(F)(C(F)(F)F)C(F)(F)OC(F)=C(F)F` (stereo not given): the outcome was inactive.

As to `OCC(F)(F)OC(F)(F)C(F)(F)OC(F)(F)C(F)(F)OC(F)(F)F`, the result was inactive.

Consider `OCC(F)(F)OC(F)(F)C(F)(F)OC(F)(F)C(F)(F)OC(F)(F)CO`, for which the result was inactive.

For `CC(O)C(F)(F)C(F)(F)F` (stereo not given), the outcome was inactive.
